Assay outcomes from PubChem.
Hits are enriched below; roughly 1.2% of the tested compounds scored in any of these assays.
GLD-1 RNA inh = GLD-1-TGE RNA interaction inhibition (C. elegans); purified GLD-1 + fluorescein TGE RNA, fluorescence polarization; AID 2280; inhibition, % at 5.96 µM; 320,000 compounds, 0.44% hits; Q17339;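 active = percent inhibition above a per-plate cutoff, the plate mean of test compounds plus 3 SD, cut at about 30% in these data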;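 also: 0% = DMSO wells with GLD-1 and probe and 100% = wells lacking GLD-1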
E coli Lon inh = inhibits E. coli Lon protease. purified E. coli Lon protease, fluorescence polarization. P0A9M0. 360,000 compounds, 0.42% hits. inhibition, % at 7.94 µM. AID 602123; in the data active = inhibition above about 13%, passing the limit was not always enough;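 also: 0% = enzyme with probe and DMSO and 100% = no enzyme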
RTF Ca sens inh = cardiac RTF calcium desensitization. inhibition, % at 7.15 µM. 340,000 compounds, 0.12% hits. IANBD-labeled cardiac RTF, Ca2+ fluorescence. P19429+P45379;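 active = inhibition above the mean inhibition of all tested compounds plus 3 SD, cut at about 17% in these data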;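 also: assay run at fixed EC70 calcium of 1.6 mM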
RTF Ca sens act = increases calcium sensitivity of human cardiac regulated thin filaments. IANBD-labeled TnC RTF fluorescence at EC20 calcium; 0% EC20 calcium, 100% full calcium. activation, % at 7.2 µM. 340,000 compounds, 0.24% hits;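 active = activation above the mean over all tested compounds plus 3 SD, cut at about 30% in these data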;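 also: rise in fluorescence read as greater calcium sensitivity of cardiac thin filaments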
Bcl-xL primary = Bcl-xL (human) inhibition; Q07817; GST-Bcl-xL / FITC-Bim BH3 peptide fluorescence polarization; inhibition, % at 10.9 µM; 320,000 compounds, 0.7% hits;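 active = inhibition above the mean of all tested compounds plus 3 SD, cutoff set per campaign, cut at about 30% in these data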;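 also: 0% = DMSO wells and 100% = unlabeled Bim-BH3 peptide competitor; inhibitors lower millipolarization by displacing the labeled peptide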
Target sequence (Q07817 whole entry, looked up): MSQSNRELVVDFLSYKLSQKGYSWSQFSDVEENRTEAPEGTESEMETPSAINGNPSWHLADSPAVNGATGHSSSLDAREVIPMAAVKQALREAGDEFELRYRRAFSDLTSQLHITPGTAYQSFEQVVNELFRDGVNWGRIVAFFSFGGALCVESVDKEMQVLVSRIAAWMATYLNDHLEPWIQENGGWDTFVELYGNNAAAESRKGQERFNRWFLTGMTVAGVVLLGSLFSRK
* marks the source's active call; other numbers are inactive results.

For Nc1ccc2c(c1)C/C(=C/c1ccco1)C2=O the results were GLD-1 RNA inh 25, E coli Lon inh -13, RTF Ca sens inh -8, RTF Ca sens act 17 and Bcl-xL primary 60*.
O=C(Nc1ccc(S(=O)(=O)N2CCCCC2)cc1)c1ccco1 was read as GLD-1 RNA inh 9, E coli Lon inh -4, RTF Ca sens inh -7, RTF Ca sens act -2 and Bcl-xL primary 1.
For COc1ccc(N2CCN(C(=O)COc3cccc4ccccc34)CC2)cc1 the results were GLD-1 RNA inh 4, E coli Lon inh -12, RTF Ca sens inh -4, RTF Ca sens act -1 and Bcl-xL primary 2.
`COc1cccc(N2C(=O)CC(N3CCc4ccccc43)C2=O)c1` (stereo not given) gave GLD-1 RNA inh 4, E coli Lon inh -6, RTF Ca sens inh -5, RTF Ca sens act 4 and Bcl-xL primary 0.
For COc1cc(/C=C(/Sc2nnc(-c3ccc(F)cc3)o2)C(=O)O)ccc1OC(F)F the results were GLD-1 RNA inh -2, E coli Lon inh -2, RTF Ca sens inh -5, RTF Ca sens act -4 and Bcl-xL primary 4.
For COc1ccc(C(=O)N2CCCC(C)(C(=O)NS(=O)(=O)C3CC3)C2)c(OC)c1 (stereo not given) the results were E coli Lon inh -3.
For C=CCn1c(=O)/c(=C/c2cc(OC)c(OC)c(OC)c2)s/c1=C(/C#N)c1nc2ccccc2n1C the results were GLD-1 RNA inh 1, E coli Lon inh 1, RTF Ca sens inh 1, RTF Ca sens act 37* and Bcl-xL primary 112*.
`CCN(CC)c1ccc2c(-c3ccc(S(=O)(=O)O)cc3S(=O)(=O)[O-])c3ccc(=[N+](CC)CC)cc-3oc2c1` gave GLD-1 RNA inh 155*, E coli Lon inh active, RTF Ca sens inh -336, RTF Ca sens act 248* and Bcl-xL primary active.
`CCOC(=O)c1nnn(CC(=O)Nc2ccccc2)c1C(=O)OCC` gave GLD-1 RNA inh 7, E coli Lon inh -4, RTF Ca sens inh 9, RTF Ca sens act -1 and Bcl-xL primary 0.
For Nc1c(S(=O)(=O)c2ccccc2)c2nc3ccccc3nc2n1CCN1CCOCC1 the results were GLD-1 RNA inh -8, E coli Lon inh -3, RTF Ca sens inh -17, RTF Ca sens act -7 and Bcl-xL primary 11.
`CCOc1ccc(CC(C(=O)NN)C(=O)NN)cc1CN(C)C` gave GLD-1 RNA inh 4, E coli Lon inh -4, RTF Ca sens inh -4, RTF Ca sens act -3 and Bcl-xL primary 5.
CC(C)(C)N1C(=O)Cc2c1nc(N)c1c(N)nc(N3CCCCC3CO)c(C#N)c21 (stereo not given) was read as GLD-1 RNA inh 12, E coli Lon inh 50*, RTF Ca sens inh 5, RTF Ca sens act 6 and Bcl-xL primary 30.
NS(=O)(=O)c1ccc(CCNC(=O)CN2CCN(Cc3cccc4ccccc34)CC2)cc1 was read as GLD-1 RNA inh 2, E coli Lon inh 6, RTF Ca sens inh -2, RTF Ca sens act -5 and Bcl-xL primary -3.
For COc1ccc2c(c1)c1nc3ccccc3nc1n2CC(=O)OC(C)C the results were GLD-1 RNA inh 8, E coli Lon inh -6, RTF Ca sens inh -9, RTF Ca sens act 13 and Bcl-xL primary 60*.
`O=C(CN1C(=O)/C(=C/c2ccco2)SC1=S)Nc1ccc(C(=O)O)c(O)c1` gave GLD-1 RNA inh 4, E coli Lon inh -52, RTF Ca sens inh 7, RTF Ca sens act -8 and Bcl-xL primary 28.
`CC(C)(C)OC(=O)NCCCC1=CC2=CC(=O)C(C)(OC(=O)c3ccc(Cl)nc3)C(=O)C2=CO1` (stereo not given) gave GLD-1 RNA inh 93* and Bcl-xL primary 80*.
CC1(C)Oc2ccc3ccc(=O)oc3c2CC1O (stereo not given) was read as GLD-1 RNA inh -3, E coli Lon inh 5, RTF Ca sens inh -4, RTF Ca sens act 0 and Bcl-xL primary -2.
`CCOC(=O)Nc1ccc(NCc2ccc(F)cc2)nc1N` gave GLD-1 RNA inh 132*, E coli Lon inh -74, RTF Ca sens inh -67, RTF Ca sens act 72* and Bcl-xL primary 141*.
For CSc1nsc(/C=C/Nc2ccc(O)cc2C)c1C#N the results were GLD-1 RNA inh 71*, E coli Lon inh 5, RTF Ca sens inh -11, RTF Ca sens act 6 and Bcl-xL primary 60*.
Nc1c(S(=O)(=O)c2ccccc2)c2nc3ccccc3nc2n1Cc1ccco1 was read as GLD-1 RNA inh 47*, E coli Lon inh -54, RTF Ca sens inh -40, RTF Ca sens act 22 and Bcl-xL primary 23.
COc1cc(/C=C2/SC(=S)N(Cc3ccccc3)C2=O)cc(Cl)c1O was read as GLD-1 RNA inh -14, E coli Lon inh -108, RTF Ca sens inh -108, RTF Ca sens act 71* and Bcl-xL primary 11.
CCN(CC)c1ccc2cc(C(N)=O)c(=N)oc2c1 was read as GLD-1 RNA inh -81, E coli Lon inh -92 and Bcl-xL primary -20.
CN(C)CCCNc1c2ccccc2nc2ccccc12 was read as GLD-1 RNA inh -1, E coli Lon inh 9, RTF Ca sens inh -1, RTF Ca sens act -3 and Bcl-xL primary 14.
For C=CCN1C=C2C(=O)C(C)(OC(=O)CC)C(=O)C=C2C=C1CCCC (stereo not given) the results were GLD-1 RNA inh 42*, E coli Lon inh 13, RTF Ca sens inh -2, RTF Ca sens act 4 and Bcl-xL primary 29.
For CCC(=O)OC1(C)C(=O)C=C2C=C(CCCC(=O)OC)OC=C2C1=O (stereo not given) the results were GLD-1 RNA inh 46*, E coli Lon inh 10, RTF Ca sens inh -19, RTF Ca sens act 8 and Bcl-xL primary 70*.
Screening CCN(CC)Cc1c(O)ccc2cc(-c3nc4ccccc4n3C)c(=O)oc12 returned GLD-1 RNA inh -7, E coli Lon inh -15, RTF Ca sens inh -15, RTF Ca sens act 13 and Bcl-xL primary 36*.
For COc1ccc(OC)c(-c2c3cc(O)c(=O)cc-3oc3cc(O)c(O)cc23)c1 the results were GLD-1 RNA inh 76*, E coli Lon inh active, RTF Ca sens inh inactive, RTF Ca sens act active and Bcl-xL primary 111*.
For O=c1cc2oc3cc(O)c(O)cc3c(-c3ccccc3O)c-2cc1O the results were E coli Lon inh 92*, RTF Ca sens inh -23 and RTF Ca sens act 51*.
O=C(NCC1CCCO1)c1cc(-c2ccco2)nc2ccccc12 (stereo not given) was read as GLD-1 RNA inh 39*, E coli Lon inh 12, RTF Ca sens inh 0, RTF Ca sens act -2 and Bcl-xL primary 55*.
`CCOc1ccc2c(c1)C(C)=CC(C)(C)N2C(=O)Nc1ccccc1F` gave GLD-1 RNA inh 9, E coli Lon inh 3, RTF Ca sens inh -29, RTF Ca sens act 2 and Bcl-xL primary 13.
CCOC(=O)C1CCCN(Cc2cccc(Cl)c2)C1 (stereo not given) was read as GLD-1 RNA inh -135, E coli Lon inh -2, RTF Ca sens inh -4, RTF Ca sens act 7 and Bcl-xL primary -8.
For CC(C)(C)OC(=O)N[C@@H](Cc1ccccc1)C(=O)N1CCC(C(=O)NCC(=O)O)CC1 the results were GLD-1 RNA inh 1, E coli Lon inh 7, RTF Ca sens inh -12, RTF Ca sens act -5 and Bcl-xL primary 3.
CCOC(=O)CN1C=C(c2ccc3ccccc3n2)C(C[N+](=O)[O-])c2ccccc21 (stereo not given) was read as GLD-1 RNA inh -74, E coli Lon inh 115*, RTF Ca sens inh -61, RTF Ca sens act 36* and Bcl-xL primary 101*.
`Cc1ccc(C)c(S(=O)(=O)C(C#N)c2nc3ccccc3nc2N2CCCC2)c1` (stereo not given) gave GLD-1 RNA inh 51*, E coli Lon inh -15, RTF Ca sens inh -7, RTF Ca sens act 7 and Bcl-xL primary 77*.
